# According to the supplement of paper PMC4466140:
# Experiments:
# Assay in all cases: SPOT peptide array binding signal intensity (averaged, normalized) (arbitrary units (background-subtracted, floor 0; scale differs between SH3 domains)); higher = stronger binding of the SH3 domain to the peptide
# [1] = biological target: AgAbp1
# Outline: (§1)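 Binding signal is given in arbitrary units that differ between domains and is the normalized, background-subtracted spot intensity averaged across replicates. Each GST-SH3 fusion from one of four yeast species was made in E. coli BL21(DE3), purified on glutathione Sepharose and incubated at 10 μg/ml overnight at 4°C on cellulose-bound synthetic 15-mer peptides in which cysteines were replaced by serines. Detection used anti-GST antibody, an HRP anti-mouse secondary and luminol, followed by imaging and Genespotter quantification.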
# [2] = biological target: AgBbc1
# Outline: as §1
# [3] = biological target: AgBem1-D1
# Outline: as §1
# [4] = biological target: AgBzz1-D1
# Outline: as §1
# [5] = biological target: AgBzz1-D2
# Outline: as §1
# [6] = biological target: AgCyk3
# Outline: as §1
# [7] = biological target: AgFus1
# Outline: as §1
# [8] = biological target: AgHof1
# Outline: as §1
# [9] = biological target: AgHse1
# Outline: as §1
# [10] = biological target: AgLsb1
# Outline: as §1
# [11] = biological target: AgLsb4
# Outline: as §1
# [12] = biological target: AgMyo5
# Outline: as §1
# [13] = biological target: AgNbp2
# Outline: as §1
# [14] = biological target: AgRvs167
# Outline: as §1
# [15] = biological target: AgSho1
# Outline: as §1
# [16] = biological target: AgSla1-D1-D2
# Outline: as §1
# [17] = biological target: AgSla1-D3
# Outline: as §1
# [18] = biological target: CaAbp1-D1
# Outline: as §1
# [19] = biological target: CaAbp1-D2
# Outline: as §1
# [20] = biological target: CaBbc1
# Outline: as §1
# [21] = biological target: CaBem1-D1
# Outline: as §1
# [22] = biological target: CaBzz1-D1
# Outline: as §1
# [23] = biological target: CaBzz1-D2
# Outline: as §1
# [24] = biological target: CaCyk3
# Outline: as §1
# [25] = biological target: CaFus1
# Outline: as §1
# [26] = biological target: CaHof1
# Outline: as §1
# [27] = biological target: CaHse1
# Outline: as §1
# [28] = biological target: CaLsb1
# Outline: as §1
# [29] = biological target: CaLsb4
# Outline: as §1
# [30] = biological target: CaMyo5
# Outline: as §1
# [31] = biological target: CaNbp2
# Outline: as §1
# [32] = biological target: CaRvs167
# Outline: as §1
# [33] = biological target: CaRvs167-3
# Outline: as §1
# [34] = biological target: CaSho1
# Outline: as §1
# [35] = biological target: CaSla1-D1-D2
# Outline: as §1
# [36] = biological target: CaSla1-D3
# Outline: as §1
# [37] = biological target: ScAbp1
# Outline: as §1
# [38] = biological target: ScBbc1
# Outline: as §1
# [39] = biological target: ScBem1-D1
# Outline: as §1
# [40] = biological target: ScBzz1-D1
# Outline: as §1
# [41] = biological target: ScBzz1-D2
# Outline: as §1
# [42] = biological target: ScCyk3
# Outline: as §1
# [43] = biological target: ScFus1
# Outline: as §1
# [44] = biological target: ScHof1
# Outline: as §1
# [45] = biological target: ScHse1
# Outline: as §1
# [46] = biological target: ScLsb1
# Outline: as §1
# [47] = biological target: ScLsb2
# Outline: as §1
# [48] = biological target: ScLsb3
# Outline: as §1
# [49] = biological target: ScLsb4
# Outline: as §1
# [50] = biological target: ScMyo3
# Outline: as §1
# [51] = biological target: ScMyo5
# Outline: as §1
# [52] = biological target: ScNbp2
# Outline: as §1
# [53] = biological target: ScPex13
# Outline: as §1
# [54] = biological target: ScRvs167
# Outline: as §1
# [55] = biological target: ScSho1
# Outline: as §1
# [56] = biological target: ScSla1-D1-D2
# Outline: as §1
# [57] = biological target: ScSla1-D3
# Outline: as §1
# [58] = biological target: SpAbp1-D1
# Outline: as §1
# [59] = biological target: SpBbc1
# Outline: as §1
# [60] = biological target: SpBzz1-D1
# Outline: as §1
# [61] = biological target: SpBzz1-D2
# Outline: as §1
# [62] = biological target: SpCyk3
# Outline: as §1
# [63] = biological target: SpHof1
# Outline: as §1
# [64] = biological target: SpHof1-2
# Outline: as §1
# [65] = biological target: SpHof1-3
# Outline: as §1
# [66] = biological target: SpHse1
# Outline: as §1
# [67] = biological target: SpLsb1
# Outline: as §1
# [68] = biological target: SpLsb4
# Outline: as §1
# [69] = biological target: SpMyo1
# Outline: as §1
# [70] = biological target: SpNbp2
# Outline: as §1
# [71] = biological target: SpPex13
# Outline: as §1
# [72] = biological target: SpRvs167
# Outline: as §1
# [73] = biological target: SpSla1-D1-D2
# Outline: as §1
# [74] = biological target: SpSla1-D3
# Outline: as §1
binder,measurement,setting,value
DKSRPPRPPPKPLHL,SPOT peptide array binding signal intensity,[1],1130
same,SPOT peptide array binding signal intensity,[2],193
same,SPOT peptide array binding signal intensity,[3],≤ 0
same,SPOT peptide array binding signal intensity,[4],256
same,SPOT peptide array binding signal intensity,[5],134
same,SPOT peptide array binding signal intensity,[6],≤ 0
same,SPOT peptide array binding signal intensity,[7],0.5
same,SPOT peptide array binding signal intensity,[8],14.2
same,SPOT peptide array binding signal intensity,[9],≤ 0
same,SPOT peptide array binding signal intensity,[10],1.5
same,SPOT peptide array binding signal intensity,[11],15
same,SPOT peptide array binding signal intensity,[12],62.2
same,SPOT peptide array binding signal intensity,[13],62.5
same,SPOT peptide array binding signal intensity,[14],1.33
same,SPOT peptide array binding signal intensity,[15],250
same,SPOT peptide array binding signal intensity,[16],≤ 0
same,SPOT peptide array binding signal intensity,[17],9
same,SPOT peptide array binding signal intensity,[18],782
same,SPOT peptide array binding signal intensity,[19],1940
same,SPOT peptide array binding signal intensity,[20],334
same,SPOT peptide array binding signal intensity,[21],120
same,SPOT peptide array binding signal intensity,[22],2800
same,SPOT peptide array binding signal intensity,[23],578
same,SPOT peptide array binding signal intensity,[24],34.5
same,SPOT peptide array binding signal intensity,[25],≤ 0
same,SPOT peptide array binding signal intensity,[26],0.5
same,SPOT peptide array binding signal intensity,[27],63.2
same,SPOT peptide array binding signal intensity,[28],≤ 0
same,SPOT peptide array binding signal intensity,[29],471
same,SPOT peptide array binding signal intensity,[30],0.5
same,SPOT peptide array binding signal intensity,[31],56
same,SPOT peptide array binding signal intensity,[32],5.33
same,SPOT peptide array binding signal intensity,[33],2
same,SPOT peptide array binding signal intensity,[34],5.5
same,SPOT peptide array binding signal intensity,[35],458
same,SPOT peptide array binding signal intensity,[36],14.2
same,SPOT peptide array binding signal intensity,[37],516
same,SPOT peptide array binding signal intensity,[38],14.5
same,SPOT peptide array binding signal intensity,[39],≤ 0
same,SPOT peptide array binding signal intensity,[40],118
same,SPOT peptide array binding signal intensity,[41],3
same,SPOT peptide array binding signal intensity,[42],≤ 0
same,SPOT peptide array binding signal intensity,[43],≤ 0
same,SPOT peptide array binding signal intensity,[44],0.5
same,SPOT peptide array binding signal intensity,[45],≤ 0
same,SPOT peptide array binding signal intensity,[46],210
same,SPOT peptide array binding signal intensity,[47],≤ 0
same,SPOT peptide array binding signal intensity,[48],1660
same,SPOT peptide array binding signal intensity,[49],11
same,SPOT peptide array binding signal intensity,[50],170
same,SPOT peptide array binding signal intensity,[51],306
same,SPOT peptide array binding signal intensity,[52],244
same,SPOT peptide array binding signal intensity,[53],669
same,SPOT peptide array binding signal intensity,[54],47.7
same,SPOT peptide array binding signal intensity,[55],379
same,SPOT peptide array binding signal intensity,[56],83
same,SPOT peptide array binding signal intensity,[57],≤ 0
same,SPOT peptide array binding signal intensity,[58],1120
same,SPOT peptide array binding signal intensity,[59],≤ 0
same,SPOT peptide array binding signal intensity,[60],684
same,SPOT peptide array binding signal intensity,[61],1.5
same,SPOT peptide array binding signal intensity,[62],1
same,SPOT peptide array binding signal intensity,[63],≤ 0
same,SPOT peptide array binding signal intensity,[64],≤ 0
same,SPOT peptide array binding signal intensity,[65],90.8
same,SPOT peptide array binding signal intensity,[66],16.8
same,SPOT peptide array binding signal intensity,[67],362
same,SPOT peptide array binding signal intensity,[68],746
same,SPOT peptide array binding signal intensity,[69],466
same,SPOT peptide array binding signal intensity,[70],≤ 0
same,SPOT peptide array binding signal intensity,[71],≤ 0
same,SPOT peptide array binding signal intensity,[72],276
same,SPOT peptide array binding signal intensity,[73],≤ 0
same,SPOT peptide array binding signal intensity,[74],≤ 0
